Hits are enriched below; roughly 2.8% of the tested compounds scored in any of these assays.
Shn3 3UTR inh: reduction of Shn3 3'UTR firefly luciferase signal, primary screen, Schnurri-3 inhibitor project, cell-based, Clone20 osteoblasts, set 2; Clone20 osteoblast Shn3 3'UTR firefly luciferase, 24 h; inhibition, % at 12.5 µM; 360,000 compounds, 0.52% hits;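 active = mean inhibition of at least 75% with every replicate also reaching 75%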
KKLEB tox: cytotoxicity in KKLEB CF airway cells, primary screen, cytotoxicity control for CF NF-kB inhibitor project, cell-based, uHTS, fluorescence assay plates. activity change (cytotoxicity), % at 5 µM. 360,000 compounds, 0.36% hits. AID 602141, 2011. KKLEB CF airway cells viability, ATPlite luminescence, overnight; hits give low values; cells stimulated with P. aeruginosa culture filtrate;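 active = corrected activity change at or below -50% at 5 µM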
CF NFkB block: inhibitors of PAF-induced NF-kB signaling, primary screen, cell-based, GFP fluorescence, uHTS. inhibition, % at 5 µM. KKLEB NF-kB-GFP reporter, GFP fluorescence overnight. 360,000 compounds, 0.86% hits;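 active = at least 50% inhibition at 5 µM, scaled per plate between neutral and stimulator controls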;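 also: PAF is a Pseudomonas aeruginosa culture filtrate used as stimulus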
MITF TRPM1 inh: inhibitors of MITF-dependent TRPM1 promoter reporter, primary screen, cell-based, SK-MEL-5, single point, luciferase; inhibition, % at 12.5 µM; SK-MEL-5 TRPM1 promoter luciferase, 24 h; AID 488899, 2010; 330,000 compounds, 0.83% hits;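 active = mean inhibition across replicates of 60% or more, whatever share of single replicates reaches that level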
HIF-2a inh: HIF-2a reporter inhibitors, primary screen, luminescence, 786-0 RCC cells; 786-0 RCC cells HIF-2a reporter, luciferase luminescence, overnight; inhibition, % at 18.8 µM; 360,000 compounds, 0.72% hits;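 active = inhibition of the luminescence signal of 40% or more relative to plate controls, in a single-dose primary screen at 18.75 µM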
Peg3 prom inh: Peg3 promoter-driven luciferase inhibitors, primary screen, cell-based, HeLa, luciferase luminescence. HeLa PEG-Prom luciferase reporter, overnight. inhibition, % at 20 µM. 360,000 compounds, 1.7% hits;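 active = inhibition of at least 50% at 20 µM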
Mdm2-MdmX confirm: retested Mdm2-MdmX interaction blockers, confirmation, cell-based, luminescence, single concentration, set 2. shares compounds with HIF-2a inh. SaOS-2 split-luciferase Mdm2/MdmX complementation. inhibition, % at 8 µM. 740 compounds, 99% hits;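 active = mean inhibition of the luminescence signal across two replicates at or above 26 percent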
HIF-2a conf: HIF-2a reporter inhibitor retest, confirmation, luminescence, 786-0 RCC cells; shares compounds with HIF-2a inh; inhibition, % at 18.8 µM; AID 651580, 2012; HIF-2a luciferase reporter luminescence, overnight; 1,800 compounds, 56% hits;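 active = mean inhibition across four replicates of at least 40 percent at the single tested concentration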
HIF-1a counter: HIF-1a luciferase reporter signal reduction – MiaPaCa-2 cells, single concentration, counter-screen for HIF-2a inhibitor project, confirmation; shares compounds with HIF-2a inh; MiaPaCa-2 HIF-1a luciferase reporter, desferoxamine, overnight; inhibition, % at 18.8 µM; 1,800 compounds, 72% hits;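 active = mean inhibition of the reporter signal across four replicates at the single tested dose of 50% or more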
Hits are given with their value; . = inactive; / = no result shown; ! = not confirmed by another sample.

SMILES	Shn3 3UTR inh	KKLEB tox	CF NFkB block	MITF TRPM1 inh	HIF-2a inh	Peg3 prom inh	HIF-2a conf	HIF-1a counter	others
CSc1nnc(NC(=O)c2nc(S(=O)(=O)Cc3cccc(C)c3)ncc2Cl)s1	96	-50	90	81	73	101	.	107	Mdm2-MdmX confirm=103
CC(C)CC(NC(=O)C(NC(=O)C1CCC(=O)N1C(=O)OCc1ccccc1)C(C)C)C(=O)N1CCCC1C(N)=O (stereo not given)	.	.	.	.	.	.	/	/
Cc1ccc2c(CC(=O)NNC(=O)c3ccccc3O)coc2c1	.	.	.	.	.	.	/	/
Cc1cc(=O)oc2cc(OCC(=O)NCCc3c[nH]c4ccc(F)cc34)ccc12	.	.	.	.	.	.	/	/
COc1cccc(CNC(=O)CCCn2nc(C)c3c(C)n(-c4ccc(C)cc4)nc3c2=O)c1OC	.	.	.	.	.	.	/	/
CN(CC(=O)Nc1c(Cl)cccc1Cl)C(=O)C1CC(=O)N(Cc2ccccc2)C1 (stereo not given)	.	.	.	.	.	.	/	/
COC(=O)CSc1nnc(-c2sc3ccccc3c2Cl)o1	/	.	.	.	90	.	95	69
Cc1nc(C)c(C(=O)Nc2ncc([N+](=O)[O-])s2)o1	.	.	.	.	56.0	.	58.8	.
Cc1ccc(S(=O)(=O)N(C)C)cc1NC(=O)CN1C(=O)NC2(CCc3ccccc32)C1=O (stereo not given)	.	.	.	/	.	.	/	/
Cc1cc(=O)n2nc(N3CCCC(C(=O)NCc4ccccc4Cl)C3)sc2n1 (stereo not given)	.	.	.	.	.	.	/	/
Cc1nc2cc(NC(=O)c3ccc([N+](=O)[O-])s3)ccc2s1	.	.	.	103.8	67.2	.	74.5	93.2
COc1ccc(NC(=O)C2Cc3c(-c4ccc(NC(C)=O)cc4)ccnc3O2)cn1 (stereo not given)	.	.	.	/	.	.	/	/
CCSc1nnc(NC(=O)c2nc(S(=O)(=O)Cc3ccc(F)cc3)ncc2Cl)s1	96	-97	92	.	88	107	.	97
CCOC(=O)C(CC)(CC)C(=O)/C=C/c1ccc(Br)cc1	.	.	.	.	58	75	.	106
O=C(c1ccccc1F)N1CCN(c2ccc([N+](=O)[O-])c3ncccc23)CC1	.	.	.	.	.	.	/	/
CCOC(=O)c1c(NC(=O)CNCCO)sc(C)c1C	.	.	.	.	.	.	/	/
CC(=O)NC(c1ccco1)c1ccc2cccnc2c1O (stereo not given)	.	.	.	.	.	.	/	/
Cc1nc(/C(=N/O)C(N)=O)cs1	.	.	.	.	45	.	.	.
CSc1nnc(NC(=O)c2nc(S(=O)(=O)Cc3ccccc3F)ncc2Cl)s1	96	-79	95	75	68	106	.	106	Mdm2-MdmX confirm=102
Cc1ccccc1N(C(=O)c1snc(C(N)=O)c1N)C(C(=O)NC1CCCCC1)c1ccc(O)cc1 (stereo not given)	.	.	.	.	41.9	.	.	85.6
CN(C)CCCN(C(=O)c1cc2cc([N+](=O)[O-])ccc2s1)c1nc2cc3c(cc2s1)OCCO3	.	-93.7	80.5	87.3	75.6	100.5	.	104.0
Cc1nc(S(=O)(=O)N(C)c2ccccc2)c(C#N)c(C)c1Cl	.	.	.	.	.	53.9	/	/	Mdm2-MdmX confirm=102.7
O=C(O)c1ccccc1-c1ccccc1C(=O)NCCCO	.	.	.	.	48.2	.	.	.
COc1ccc(/C=C/c2onc(C)c2S(=O)(=O)N2CCC(C(=O)N3CCC(C)CC3)CC2)cc1	.	.	.	.	.	.	/	/
Cc1ccccc1Cn1cc(NC(=O)c2cc3nc(-c4ccco4)cc(C(F)(F)F)n3n2)cn1	.	.	.	.	.	.	/	/
SMILES	Shn3 3UTR inh	KKLEB tox	CF NFkB block	MITF TRPM1 inh	HIF-2a inh	Peg3 prom inh	HIF-2a conf	HIF-1a counter	others
COc1ccc(C(=O)/C=C2/C(=O)Nc3ccccc32)cc1OC	.	.	.	.	40	.	42	.
O=C(COC(=O)c1ccco1)Nc1cccc(S(=O)(=O)N2CCOCC2)c1	.	.	.	/	.	.	/	/
Cc1cc(C)c(C(CC(=O)c2cccs2)C(C#N)C#N)c(C)c1 (stereo not given)	.	-53.5	61.3	.	75.5	.	.	101.8
Cc1cccc(N2CCN(C(=O)CCC(=O)N3CC(C)Oc4ccc(C)cc43)CC2C)c1 (stereo not given)	.	.	.	/	.	.	/	/
Cc1ccccc1OCc1n(CC(=O)OC2CC(C)CCC2C(C)C)c2ccccc2[n+]1C (stereo not given)	.	-83	83	97!	94!	102	.	107	Mdm2-MdmX confirm=102
CCCNC(=O)C[C@@H]1C[C@H]2c3cc(NC(=O)c4ccc5c(c4)OCO5)ccc3O[C@H]2[C@@H](CO)O1	.	.	.	/	.	.	/	/
CCN(CC(=O)Nc1c(F)cccc1F)C(=O)CNC(=O)c1ccc(Br)o1	.	.	.	.	.	.	/	/
Nc1c(C(=O)N2CCOCC2)sc2nc3c(cc12)CCCC3	.	.	.	.	46.4	.	46.9	.
COC(=O)[C@@]1(Cc2ccc(OC)cc2)[C@@H]2C(=CC(=O)[C@H]2CC(=O)C(=O)N2CCCC2)CN1C(=O)c1ccccc1	.	.	.	.	77	.	69	84
COC(=O)c1ccc(CN2CCC(n3nccc3NC(=O)C3CCCC3)CC2)cc1	.	.	.	.	.	.	/	/
NC(=O)COc1ccc(C(=O)/C=C2/C(=O)Nc3ccccc32)cc1	.	.	.	.	46	.	.	.
CC(C)(C)NC(=O)CSc1ncnc2c1nnn2Cc1ccccc1Cl	.	.	.	.	47.9	.	.	.
Nc1ccc(-c2cc(-c3ccc(N)cc3)nc(-c3ccccc3)n2)cc1	.	.	.	.	.	.	/	/
CCN(CC(=O)NC1CCS(=O)(=O)C1)C(=O)c1ccc(OC)c([N+](=O)[O-])c1 (stereo not given)	.	.	.	.	.	.	/	/
C=C1C(=O)OC2C=C(CO)C3OC3C3OC3(C)CC(OC(=O)/C(=C/C)COC(C)=O)C12 (stereo not given)	93	-92	82	84	85	106	93	107

Screening data as filed in PubChem BioAssay.
